Experimental data taken from the supplement of paper PMC9135407.
Counter-ions that a name gives are not always drawn.

tested on: primary human hepatic stellate cells (donor 1); assay: PSMB2 reference mRNA level vs DMSO (fold); higher = more PSMB2 expression; conditions: 48 h
Method: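 Secondary qRT-PCR screen in primary human HSCs (donor 1), 384-well plates, with compounds dispensed in quadruplicate and incubated for 48 h. Cells-to-CT lysates were used for multiplexed TaqMan qPCR of ACTA2 or COL1A1 with PSMB2 as reference. Fold changes versus DMSO come from a linear model (Ct_gene ~ Ct_PSMB2 + plate + chemical). A hit is defined as COL1A1 and ACTA2 FC <0.5 (FDR <0.05) with PSMB2 between 0.2 and 2.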

Compound | PSMB2 reference mRNA level
CNCCCC12CCC(c3ccccc31)c1ccccc12 [Maprotiline hydrochloride] (33.3333 µM) | 1.89
O=C(Nc1ncc(SCCN2CCCC2)s1)[C@]1(c2ccc(S(=O)(=O)C3CC3)cc2)C[C@H]1C1CCCCC1 (11.1 µM) | 0.35
CCCCCCCCCCCCCCCCn1cc[n+](Cc2ccccc2)c1C (11.1 µM) | 0.00468
CNCCC(Oc1ccc(C(F)(F)F)cc1)c1ccccc1 (stereo not given) [Fluoxetine hydrochloride] (33.3333 µM) | 0.204
CNCc1ccc(-c2[nH]c3cc(F)cc4c3c2CCNC4=O)cc1 (33.3333 µM) | 0.974
C[C@@H](CN1CCC(n2c(=O)[nH]c3cc(Cl)ccc32)CC1)NC(=O)c1ccc2ccccc2c1 (33.3333 µM) | 0.16
CCc1cc2c(cc1CC)CC(NC[C@H](O)c1ccc(O)c3[nH]c(=O)ccc13)C2 [Indacaterol Maleate] (33.3333 µM) | 0.728
CCN(CC)CCOc1ccc(Cc2ccccc2)cc1 [DPPE fumarate] (33.3333 µM) | 0.798
CN(C)CCCCC(=O)Nc1ccc(NC(=S)NC(=O)c2ccc(C(C)(C)C)cc2)cc1 [Tenovin-6] (33.3333 µM) | 0.000996
CC(C)(C)c1cc(NC(=O)Nc2ccc(-c3cn4c(n3)sc3cc(OCCN5CCOCC5)ccc34)cc2)no1 [Quizartinib  (AC220)] (11.1 µM) | 2.12
CCNC(=O)c1noc(-c2cc(C(C)C)c(O)cc2O)c1-c1ccc(CN2CCOCC2)cc1 (11.1 µM) | 1.72
NC[C@@H]1O[C@H](C23CC4CC(CC(C4)C2)C3)Cc2c1ccc(O)c2O (33.3333 µM) | 0.00124
CNc1nccc(-c2cccnc2Oc2cc(C(=O)Nc3cccc(C(F)(F)F)c3)ccc2C)n1 (33.3333 µM) | 0.887
O=C(O[C@H]1CN2CCC1CC2)N1CCc2ccccc2[C@@H]1c1ccccc1 [Solifenacin succinate] (33.3333 µM) | 0.935
Cc1ccc2c(c1)c1c3n2CCNC3CCC1 (stereo not given) [Pirlindole mesylate] (20.6667 µM) | 0.807
CN1CCN(Cc2ccc(-c3cnc4[nH]cc(-c5ccc6[nH]ccc6c5)c4c3)cc2)CC1 (6.66667 µM) | 0.507
O=C1NC(=O)/C(=C/c2ccc(-c3ccc(F)cc3O)o2)S1 (33.3333 µM) | 3.41
CCCCCCCCCCCCC/C=C/[C@@H](O)[C@H](CO)N(C)C [N,N-Dimethylsphingosine] (3.33333 µM) | 0.511
CNC(=O)[C@@H](Cc1ccccc1)N(C)C(=O)[C@@H](Cc1ccc2ccccc2c1)N(C)C(=O)/C=C/CC(C)(C)N [Tabimorelin] (33.3333 µM) | 1.83
Cc1cc(C(=O)Nc2cc(Nc3ccc4c(/C=C/c5ccccn5)n[nH]c4c3)ccc2F)n(C)n1 (33.3333 µM) | 0.985

Compound | PSMB2 reference mRNA level
CN1CCCN(C(c2ccccc2)c2ccc(Cl)cc2)CC1 (stereo not given) [Homochlorcyclizine dihydrochloride] (33.3333 µM) | 1.19
CN1CCC(Nc2ncc3ncnc(Nc4ccc(F)c(Cl)c4)c3n2)CC1 [BIBX 1382 dihydrochloride] (33.3333 µM) | 0.0502
CN1CCC(CNc2ccc3ncc(-c4cccc(OC(F)(F)F)c4)n3n2)CC1 (6.66667 µM) | 0.712
Cc1cc(Nc2cc(N3CCN(C)CC3)nc(/C=C/c3ccccc3)n2)n[nH]1 (11.1 µM) | 0.122
Clc1ccc(C2(c3ccc(-c4cn[nH]c4)cc3)CCNCC2)cc1 (33.3333 µM) | 0.745
CS(=O)(=O)CCNCc1ccc(-c2ccc3ncnc(Nc4ccc(OCc5cccc(F)c5)c(Cl)c4)c3c2)o1 (6.66667 µM) | 1.27
C[C@@H](Oc1cc(-c2cnn(C3CCNCC3)c2)cnc1N)c1c(Cl)ccc(F)c1Cl (11.1 µM) | 0.805
C#C[C@]1(O)CC[C@H]2[C@@H]3CCC4=Cc5oncc5C[C@]4(C)[C@H]3CC[C@@]21C [Danazol] (33.3333 µM) | 0.993
O=C1NCN(c2ccccc2)C12CCN(CCCC(c1ccc(F)cc1)c1ccc(F)cc1)CC2 [Fluspirilene] (14.0333 µM) | 1.38
CC1(C)CC(=O)c2c(C(F)(F)F)nn(-c3ccc(C(N)=O)c(N[C@H]4CC[C@H](OC(=O)CN)CC4)c3)c2C1 (33.3333 µM) | 0.59
Cc1nc(Nc2ncc(C(=O)Nc3c(C)cccc3Cl)s2)cc(N2CCN(CCO)CC2)n1 (33.3333 µM) | 1.6
C#CC1(O)CC[C@H]2[C@@H]3CCC4=CC(=O)CC[C@@H]4[C@H]3CC[C@@]21CC (stereo not given in full) [Norgestrel] (21.3333 µM) | 1.14
COc1ccccc1OCCNCC(O)COc1cccc2[nH]c3ccccc3c12 (stereo not given) [Carvedilol] (33.3333 µM) | 2.15
O=C(Nc1cc(C(F)(F)F)cc(C(F)(F)F)c1)c1cc(Cl)ccc1O (33.3333 µM) | 1.2
CCN(CC)CCCCNc1ncc2cc(-c3c(Cl)cccc3Cl)c(NC(=O)NC(C)(C)C)nc2n1 (33.3333 µM) | 0.792
CSc1ccc2c(c1)C(N1CCN(C)CC1)Cc1ccccc1S2 (stereo not given) [Methiothepin maleate] (33.3333 µM) | 0.000808
CC#CCOC(=O)c1c(C)nc2sc3c(c2c1N)CCC(O)C3 (stereo not given) (33.3333 µM) | 0.434
COc1ccc(NS(=O)(=O)c2sc3ccc(Cl)cc3c2C)cc1N1CCNCC1 (33.3333 µM) | 0.507
CCCCc1oc2ccccc2c1C(=O)c1cc(I)c(OCCN(CC)CC)c(I)c1 (33.3333 µM) | 0.537
O=S(=O)(NCCNC/C=C/c1ccc(Br)cc1)c1cccc2cnccc12 [H-89, Dihydrochloride] (11.1 µM) | 1.02
